The panel holds about 83,000 compounds, 20% with a hit somewhere; the sample as a whole holds those more often.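 In brief: 96-well plates, 48 h treatment, single concentration, percent growth endpoint.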 A number with no mark means an inactive call. Calls of active or inactive are those of the source. The calls were made as follows: active = growth percent below 10; inactive = the rest.

Data on nine compounds can be found in PubChem BioAssay (NCI).

Some test systems named below: RPMI-8226 leukemia; OVCAR-8 ovarian; OVCAR-5 ovarian; OVCAR-4 ovarian; SK-OV-3 ovarian; IGROV1 ovarian; OVCAR-3 ovarian; HS 578T breast; NCI/ADR-RES ovarian; T-47D breast; BT-549 breast; MDA-MB-435 melanoma; SW-620 colon; MCF7 breast; HCT-116 colon; HCC-2998 colon; KM12 colon.
What all share (assay): NCI-60 one-dose screen, 48 h (100 = growth as untreated, 0 = no growth, -100 = all killed)
Common to all, as to details: 10 µM unless noted

As for `COc1cc2c(cc1OCCCOc1ccc(-c3cc4ccccc4c4ccccc34)cc1)N=C[C@@H]1CCCN1C2=O`, the growth with RPMI-8226 leukemia was 0.228% (active); in the test on OVCAR-8 ovarian, -6.49% (active); with OVCAR-5 ovarian, -69.5% (active); with OVCAR-4 ovarian it was -77.1% (active); in the test on SK-OV-3 ovarian it was -19.3% (active); with IGROV1 ovarian, -72.3% (active). Moreover, the growth in the test with OVCAR-3 ovarian is -48.4% (active); in the test with HS 578T breast, -15.3% (active); in the test with NCI/ADR-RES ovarian it was -46.1% (active); in the test with T-47D breast, -66.4% (active); in the test with BT-549 breast it was -50.8% (active); with MDA-MB-435 melanoma, -30.8% (active). For the same compound, the growth was -43.8% (active) in the test on SW-620 colon; -75.1% (active) in the test on MCF7 breast; -23.1% (active) with HCT-116 colon; 2.28% (active) in the test on HCC-2998 colon; -20.4% (active) with KM12 colon.
On to `O=C1OC(c2ccc(-c3ccccc3)cc2)=C/C1=C/c1cccs1`, for which the growth with RPMI-8226 leukemia was 138%; with OVCAR-8 ovarian it was 78.9%; in the test with OVCAR-5 ovarian, 98.5%; with OVCAR-4 ovarian, 65.5%; in the test with SK-OV-3 ovarian it was 128%; in the test with IGROV1 ovarian, 93%. Also, the growth was 89.2% in the test with OVCAR-3 ovarian; 98.4% with HS 578T breast; 86.5% in the test with NCI/ADR-RES ovarian; 33.6% in the test with T-47D breast; 92% in the test on BT-549 breast; 99% in the test with MDA-MB-435 melanoma. The growth in the test on SW-620 colon was 105%; with MCF7 breast it was 41.6%; with HCT-116 colon, 93.3%; in the test with HCC-2998 colon, 112%; in the test with KM12 colon it was 88.1%.
For `Cc1cc(C)c2c(c1)N1OC(C2)C[C@H]1/C=C/c1ccccc1` (stereo partly drawn), the growth is 94.9% in the test on RPMI-8226 leukemia; 102% in the test on OVCAR-8 ovarian; 99% in the test with OVCAR-5 ovarian; 81.8% in the test with OVCAR-4 ovarian; 116% with SK-OV-3 ovarian; 82.3% with IGROV1 ovarian. The growth in the test on OVCAR-3 ovarian was 116%; with HS 578T breast it was 122%; with NCI/ADR-RES ovarian, 95.9%; in the test on T-47D breast, 93.6%; in the test with BT-549 breast, 105%; with MDA-MB-435 melanoma, 87.2%. Further, the growth is 108% in the test on SW-620 colon; 88% in the test on MCF7 breast; 84.6% in the test with HCT-116 colon; 98.2% with HCC-2998 colon; 107% in the test with KM12 colon.
Consider `CSc1nc2c(c(=O)[nH]1)C(c1ccc(Cl)cc1)C1=C(N2)/C(=C/c2ccc(Cl)cc2)CNC1` (stereo not drawn), for which the growth with RPMI-8226 leukemia was -13.4% (active); with OVCAR-8 ovarian, 31.6%; with OVCAR-5 ovarian it was 105%; in the test on OVCAR-4 ovarian, 33.1%; in the test with SK-OV-3 ovarian, 87.4%; in the test with IGROV1 ovarian, 26.1%. The growth with OVCAR-3 ovarian is 4.17% (active); in the test with HS 578T breast, 68.7%; with NCI/ADR-RES ovarian, 74.5%; in the test on T-47D breast, 54.3%; in the test with BT-549 breast, 24.8%; in the test on MDA-MB-435 melanoma it was 34.5%. The growth was -9.84% (active) in the test on SW-620 colon; 13% with MCF7 breast; -69.5% (active) in the test with HCT-116 colon; 17.3% in the test on HCC-2998 colon; -24% (active) in the test with KM12 colon.
`Fc1ccc(-c2nc(Nc3ccc(-c4nc5ccccc5[nH]4)cc3)nc(N3CCOCC3)n2)cc1`: the growth in the test on RPMI-8226 leukemia is -73.4% (active); with OVCAR-8 ovarian, -73.8% (active); in the test with OVCAR-5 ovarian, -74.7% (active); in the test with OVCAR-4 ovarian, -73.9% (active); in the test with SK-OV-3 ovarian, -89.9% (active); in the test on IGROV1 ovarian, -71.2% (active). Also, the growth was -95.6% (active) with OVCAR-3 ovarian; -40.3% (active) with HS 578T breast; -87.5% (active) in the test with NCI/ADR-RES ovarian; -64.8% (active) in the test with T-47D breast; -73.6% (active) in the test with BT-549 breast; -86.1% (active) with MDA-MB-435 melanoma. For the same compound, the growth is -74.2% (active) in the test on SW-620 colon; -73.8% (active) with MCF7 breast; -85.5% (active) in the test on HCT-116 colon; -89.9% (active) with HCC-2998 colon; -91.3% (active) in the test on KM12 colon.
Turning to `CCOC(=O)C1=C(C)N2C(=NC3=C(CCC/C3=C\c3ccc(Cl)cc3)C2c2ccc(Cl)cc2)S1` (stereo not drawn), the growth in the test with RPMI-8226 leukemia was -19.1% (active); with OVCAR-8 ovarian, 23%; with OVCAR-5 ovarian, 78.1%; in the test on OVCAR-4 ovarian it was 48.3%; in the test on SK-OV-3 ovarian, 47%; in the test on IGROV1 ovarian it was 12.8%. Moreover, the growth in the test with OVCAR-3 ovarian was -29.2% (active); in the test on HS 578T breast it was 51.7%; with NCI/ADR-RES ovarian it was 39.4%; in the test with T-47D breast, 25.3%; in the test on BT-549 breast, -44.5% (active); in the test with MDA-MB-435 melanoma, -14% (active). The growth in the test on SW-620 colon is -59.8% (active); with MCF7 breast, -43.7% (active); with HCT-116 colon, -100% (active); with HCC-2998 colon, -100% (active); with KM12 colon it was -73.3% (active).
With `Oc1ccc(Cc2ccc(O)c(C3CC(c4ccc(Cl)cc4)=NN3)c2)cc1C1CC(c2ccc(Cl)cc2)=NN1` (stereo not drawn), the growth was 17.4% in the test on RPMI-8226 leukemia; 15.8% with OVCAR-8 ovarian; 37.8% in the test on OVCAR-5 ovarian; 43.5% with OVCAR-4 ovarian; 50.5% in the test with SK-OV-3 ovarian; 18.5% in the test on IGROV1 ovarian. Moreover, the growth with OVCAR-3 ovarian was 10% (active); with HS 578T breast, 13.8%; with NCI/ADR-RES ovarian, 4.68% (active); in the test with T-47D breast, 38.3%; with BT-549 breast it was 36.2%; in the test on MDA-MB-435 melanoma it was 3.35% (active). In addition, the growth in the test on SW-620 colon was 13.6%; in the test with MCF7 breast it was 17.5%; in the test on HCT-116 colon, 1.4% (active); in the test on HCC-2998 colon, 11.3%; in the test with KM12 colon it was 12%.
As for `CCCC[N+](CCCC)=c1ccc2nc3c(C)cc(N(CC)CC)cc3sc-2c1`, the growth was -48.2% (active) with RPMI-8226 leukemia; 5.84% (active) in the test on OVCAR-8 ovarian; 4.55% (active) in the test on OVCAR-5 ovarian; 22.9% in the test on OVCAR-4 ovarian; -8.75% (active) in the test on SK-OV-3 ovarian; 43.2% in the test with IGROV1 ovarian. Besides, the growth in the test with OVCAR-3 ovarian was -23.3% (active); in the test with HS 578T breast, 6.6% (active); in the test with NCI/ADR-RES ovarian it was -11.9% (active); in the test with T-47D breast, -23.3% (active); in the test on BT-549 breast, 2.12% (active); with MDA-MB-435 melanoma it was -88.1% (active). Further, the growth is -71.9% (active) with SW-620 colon; -50% (active) in the test on MCF7 breast; -24.7% (active) in the test on HCT-116 colon; 24.4% in the test with HCC-2998 colon; 0.608% (active) in the test on KM12 colon.
As to `O=C1/C(=C/c2ccc([N+](=O)[O-])o2)Oc2ccc(Br)cc21`, the growth in the test on RPMI-8226 leukemia is 84.2%; in the test with OVCAR-8 ovarian, 6.99% (active); in the test with OVCAR-5 ovarian, 105%; with OVCAR-4 ovarian, 5.15% (active); in the test with SK-OV-3 ovarian, 92.1%; with IGROV1 ovarian, -17.9% (active). Further, the growth is -43.1% (active) in the test on OVCAR-3 ovarian; 106% in the test with HS 578T breast; 98.3% with NCI/ADR-RES ovarian; 58% in the test with T-47D breast; -54.1% (active) in the test on BT-549 breast; -40.7% (active) in the test with MDA-MB-435 melanoma. The growth in the test on SW-620 colon was -70.5% (active); in the test on MCF7 breast, 16.7%; with HCT-116 colon it was -64% (active); with HCC-2998 colon, 102%; in the test on KM12 colon, 87.1%.
